# Measured values taken from the supplement of paper PMC6522484.
# Values joined by “and” are separate entries in the source; they are usually repeats but may differ in a detail not shown here. Identical values can stand only once. ± gives the standard deviation of the averaged measurements.
# Tests used:
# [1] = tested on: DLD1; experiment: cell viability (CellTiter-Glo) relative to plate median (fraction of plate median); higher = more viable cells; settings: 5 µM; treatment time 24 h; reporter: 7TFP
# Outline: (§1)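 Colorectal cancer cell lines stably transduced with lentiviral TCF/Wnt firefly luciferase reporters (7TFP or TCF4/Wnt) were seeded in 384-well plates. 24 h later they received library compounds at a final 5 µM for 24 h. Parallel plates were read for firefly luciferase or CellTiterGlo luminescence on a Tecan F500 reader. Each well's signal was normalised to the plate median (webcellHTS2, additive, no log transformation), and the mean of two independent replicates is reported.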
# [2] = tested on: HCT116; experiment: as above; settings: 5 µM; treatment time 24 h; reporter: TCF4/Wnt
# Outline: as §1
# [3] = tested on: SW480; experiment: as above; settings: 5 µM; treatment time 24 h; reporter: 7TFP
# Outline: as §1
# [4] = tested on: DLD1; experiment: TCF/Wnt firefly luciferase reporter signal relative to plate median (fraction of plate median); higher = higher Wnt reporter signal; settings: 5 µM; treatment time 24 h; reporter: 7TFP
# Outline: as §1
# [5] = tested on: SW480; experiment: as above; settings: 5 µM; treatment time 24 h; reporter: 7TFP
# Outline: as §1
# [6] = tested on: DLD1; experiment: cell viability (CellTiter-Glo) relative to plate median (fraction of plate median); higher = more viable cells; settings: 10 µM, treatment time 24 h
# Outline: (§2)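 Kinase inhibitor library compounds were added at a final 10 µM for 24 h to colorectal cancer cells in 384-well plates, 24 h after seeding. The cells stably expressed lentiviral TCF/Wnt firefly luciferase reporters. Firefly luciferase and CellTiterGlo luminescence came from parallel plates, and each well was normalised to its plate median (webcellHTS2, additive, untransformed), averaged over two independent replicates.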
# [7] = tested on: HCT116; experiment: as above; settings: 10 µM; treatment time 24 h; reporter: TCF4/Wnt
# Outline: as §2
# [8] = tested on: SW480; experiment: as above; settings: 10 µM; treatment time 24 h; reporter: 7TFP
# Outline: as §2
# [9] = tested on: DLD1; experiment: TCF/Wnt firefly luciferase reporter signal relative to plate median (fraction of plate median); higher = higher Wnt reporter signal; settings: 10 µM, treatment time 24 h
# Outline: as §2
# [10] = tested on: HCT116; experiment: as above; settings: 10 µM; treatment time 24 h; reporter: TCF4/Wnt
# Outline: as §2
# [11] = tested on: SW480; experiment: as above; settings: 10 µM; treatment time 24 h; reporter: 7TFP
# Outline: as §2
compound,measurement,setting,value
c1ccc(/N=N/c2ccccc2)cc1,cell viability,[1],1.03 ± 0.021
same,cell viability,[2],0.981 ± 0.027
same,cell viability,[3],1.04 ± 0.028
same,TCF/Wnt firefly luciferase reporter signal,[4],1.04 ± 0.088
same,TCF/Wnt firefly luciferase reporter signal,[5],0.986 ± 0.091
O=C1CC[C@@]2(O)[C@H]3Cc4ccc(O)c5c4[C@@]2(CCN3CC2CC2)[C@H]1O5,cell viability,[1],1.02 ± 0.093
same,cell viability,[2],0.914 ± 0.19
same,cell viability,[3],1.04 ± 0.035
same,TCF/Wnt firefly luciferase reporter signal,[4],0.985 ± 0.12
same,TCF/Wnt firefly luciferase reporter signal,[5],1.03 ± 0.028
C[C@@H]1CC[C@H]2[C@@H](C)C(=O)O[C@@H]3O[C@@]4(C)CC[C@@H]1[C@]32OO4,cell viability,[1],1.04
same,cell viability,[2],1.09 ± 0.14
same,cell viability,[3],1.145 ± 0.0071
same,TCF/Wnt firefly luciferase reporter signal,[4],1 ± 0.023
same,TCF/Wnt firefly luciferase reporter signal,[5],0.984 ± 0.066
Cn1cc(C2=C(c3cn(C4CCN(Cc5ccccn5)CC4)c4ccccc34)C(=O)NC2=O)c2ccccc21,cell viability,[6]; reporter: 7TFP,0.854 ± 0.016
same,cell viability,[6]; reporter: TCF4/Wnt,0.931 ± 0.059
same,cell viability,[7],1.08 ± 0.071
same,cell viability,[8],0.931 ± 0.081
same,TCF/Wnt firefly luciferase reporter signal,[9]; reporter: 7TFP,1.98 ± 0.86
same,TCF/Wnt firefly luciferase reporter signal,[9]; reporter: TCF4/Wnt,1.38 ± 0.18
same,TCF/Wnt firefly luciferase reporter signal,[10],2.9 ± 0.54
same,TCF/Wnt firefly luciferase reporter signal,[11],1.45 ± 0.17
COc1ccc(C(=O)O)cc1OC,cell viability,[1],0.902 ± 0.18
same,cell viability,[2],1.04 ± 0.098
same,cell viability,[3],0.984 ± 0.023
same,TCF/Wnt firefly luciferase reporter signal,[4],0.949 ± 0.087
same,TCF/Wnt firefly luciferase reporter signal,[5],0.9985 ± 0.0021
CC1=C2[C@H]3OC(=O)[C@@H](C)[C@@H]3CC[C@@]2(C)C=CC1=O,cell viability,[1],1.08 ± 0.15
same,cell viability,[2],1.06 ± 0.078
same,cell viability,[3],1.03 ± 0.043
same,TCF/Wnt firefly luciferase reporter signal,[4],0.968 ± 0.026
same,TCF/Wnt firefly luciferase reporter signal,[5],1.06 ± 0.12
COC[C@H]1OC(=O)c2coc3c2[C@@]1(C)C1=C(C3=O)[C@@H]2CCC(=O)[C@@]2(C)C[C@H]1OC(C)=O [Wortmannin],cell viability,[6]; reporter: 7TFP,0.844 ± 0.016
same,cell viability,[6]; reporter: TCF4/Wnt,0.8345 ± 0.0064
same,cell viability,[7],0.733 ± 0.091
same,cell viability,[8],0.963 ± 0.035
same,TCF/Wnt firefly luciferase reporter signal,[9]; reporter: 7TFP,0.662 ± 0.033
same,TCF/Wnt firefly luciferase reporter signal,[9]; reporter: TCF4/Wnt,0.821 ± 0.059
same,TCF/Wnt firefly luciferase reporter signal,[10],0.699 ± 0.021
same,TCF/Wnt firefly luciferase reporter signal,[11],0.856 ± 0.54
O=C1NC(=O)C(=O)C(=O)N1,cell viability,[1],1.01 ± 0.057
same,cell viability,[2],0.935 ± 0.063
same,cell viability,[3],0.945 ± 0.014
same,TCF/Wnt firefly luciferase reporter signal,[4],0.829 ± 0.03
same,TCF/Wnt firefly luciferase reporter signal,[5],0.901 ± 0.064
CC(C)CC(N(C)C)C1(c2ccc(Cl)cc2)CCC1 (stereo unspecified),cell viability,[1],0.917 ± 0.072
same,cell viability,[2],0.924 ± 0.013
same,cell viability,[3],1.02 ± 0.042
same,TCF/Wnt firefly luciferase reporter signal,[4],0.991 ± 0.042
same,TCF/Wnt firefly luciferase reporter signal,[5],0.87 ± 0.073
COc1cc2c(cc1OC)[C@@H]1C(=O)c3ccc4c(c3O[C@@H]1CO2)CC(C(C)C)O4 (stereo partly specified),cell viability,[1],0.963 ± 0.11
same,cell viability,[2],0.685 ± 0.14
same,cell viability,[3],0.9715 ± 0.0092
same,TCF/Wnt firefly luciferase reporter signal,[4],0.84 ± 0.0042
same,TCF/Wnt firefly luciferase reporter signal,[5],0.842
O=c1ccc2cc(O[C@@H]3O[C@H](CO)[C@@H](O)[C@H](O)[C@H]3O)c(O)cc2o1,cell viability,[1],1.04
same,cell viability,[2],0.922 and 0.995
same,cell viability,[3],0.965 and 0.998
same,TCF/Wnt firefly luciferase reporter signal,[4],1.23 and 1.08
same,TCF/Wnt firefly luciferase reporter signal,[5],1.09 and 1.19
N.N.[Cl][Pt][Cl],cell viability,[1],1.1 ± 0.11
same,cell viability,[2],1.07 ± 0.014
same,cell viability,[3],1.02 ± 0.014
same,TCF/Wnt firefly luciferase reporter signal,[4],0.939 ± 0.016
same,TCF/Wnt firefly luciferase reporter signal,[5],0.954 ± 0.08
COc1cc([C@@H]2c3cc4c(cc3[C@H](O)[C@H]3COC(=O)[C@@H]23)OCO4)cc(OC)c1OC,cell viability,[1],1.04 ± 0.1
same,cell viability,[2],0.774 ± 0.025
same,cell viability,[3],1.22 ± 0.11
same,TCF/Wnt firefly luciferase reporter signal,[4],0.819 ± 0.052
same,TCF/Wnt firefly luciferase reporter signal,[5],0.887 ± 0.057
